Experimental data taken from PubChem BioAssay (NCATS).
Results filed as inconclusive are left out. Entries that show only a call come without a potency. Unmarked numbers belong to inactive results. Active and inactive are the calls of the source. Calls come from the whole dose curve; as a rule, active = well fitted cell-killing curve with a large enough effect; inconclusive = small, poorly fitted or top-dose-only effect, or effect the other way; inactive = no such curve, though single readings can be large or run the other way.

Columns and labels:
[1] = Viability qHTS for spleen associated tyrosine kinase inhibitor (SYKi) naive MV4-11 cells (AID 1963823); note: nearly all actives have a fitted effect of over 40% in size
Method in brief: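 Seeding of 500 SYKi-naive MV4-11 cells per well onto pre-dispensed compounds preceded a 72 hr incubation at 37 C. Luminescent CellTiter-Glo signal, read after 10 min at room temperature, reflected viable cells.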

[2] = Viability qHTS for spleen associated tyrosine kinase inhibitor (SYKi) drug resistant MV4-11 cells (AID 1963824); note: nearly all actives have a fitted effect of over 35% in size
Method in brief: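 CellTiter-Glo luminescence, read 10 min after reagent addition, reports viability after a 72 hr compound exposure. Cells are an MV4-11 line made resistant to SYK inhibition, seeded at 500 per well onto compound-containing plates.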
Potency is the fitted concentration of half-maximal effect.

For `Cc1cn2cc(C(=O)N(C)CCO)cc(NC3CCOc4cccc(C)c43)c2n1` (stereo not drawn), the Potency [1] was “inactive” and the Potency [2] was “inactive”.
With `O=C(Nc1cccnn1)N1CCN(c2nccc(-c3ccc(F)c(F)c3)n2)CC1` the Potency [1] was “inactive” and the Potency [2] was “inactive”.
In the case of `C(#Cc1nc2ncccc2nc1OCCN1CCCC1)c1ccccc1`, the Potency [1] is reported as 651 nM (active) and the Potency [2] is reported as 1030 nM (active).
With `COc1ccc(C(=O)OC2C3C=COC(OC4OC(CO)C(O)C(O)C4O)C3C3(CO)OC23)cc1OC` (stereo not drawn) the Potency [1] was “inactive” and the Potency [2] was “inactive”.
In the case of `CC1=CC(=O)C2C(C)(C)CCC[C@]2(C)[C@H]1CO` (stereo partly drawn), the Potency [1] is reported as “inactive” and the Potency [2] is reported as “inactive”.
In the case of `Cc1cc(C(=O)N2Cc3cnn(C)c3Nc3ccccc32)ccc1CNC(=O)N1CCC[C@H]1C(=S)N1CCCN(C)CC1`, the Potency [1] is reported as “inactive” and the Potency [2] is reported as “inactive”.
With `COc1ccc2c(c1)[C@@H]1C[C@]1(C(=O)N1[C@@H]3CC[C@H]1CN(C)C3)Cn1c-2c(C2CCCCC2)c2ccc(C(=O)NS(=O)(=O)N(C)C)cc21` the Potency [1] was 11600 nM (active) and the Potency [2] was 7310 nM (active).
With `CC(=O)NCCNc1cc(Cl)nn2c(-c3cccc(S(=O)(=O)N(C)C)c3)c(C)nc12` the Potency [1] was 1460 nM (active) and the Potency [2] was 1640 nM (active).
With `CC(=O)O[C@@H]1[C@H](O[C@@H]2O[C@H](CO)[C@@H](O)[C@H](O)[C@H]2O)[C@@H](O[C@@H]2O[C@@H](C)[C@H](O)[C@@H](O[C@@H]3O[C@H](CO)[C@@H](O)[C@H](O)[C@H]3O)[C@H]2O)[C@H](OC(=O)C23CCC4(C)C(=CCC5C6(C)CC(O)C(O[C@@H]7O[C@H](C(=O)O)[C@@H](O)[C@H](O)[C@H]7O)C(C)(C(=O)O)C6CCC54C)C2CC(C)(C)CC3O)O[C@@H]1C` (stereo partly drawn) the viability (% of control) [1] was 92% [at 9.25 µM] and the viability, % of control [2] was 102% [at 9.25 µM].
In the case of `C=C1C(OC(C)=O)C(=O)C2C(C)(C)C(O)CCC2(C)C1CC(OC(C)=O)/C(C)=C/COC(C)=O` (stereo not drawn), the Potency [1] is reported as “inactive” and the Potency [2] is reported as “inactive”.
With `C=Cc1ccc(O[C@@H]2O[C@H](CO[C@@H]3O[C@@H](C)[C@H](O)[C@@H](O)[C@H]3O)[C@@H](O)[C@H](O)[C@H]2O)cc1` the Potency [1] was “inactive” and the Potency [2] was “inactive”.
In the case of `[O-][n+]1cccc(-c2nc3c(Cl)cccc3cc2[C@@H](Nc2ncnc3cccnc23)C(F)(F)F)c1`, the Potency [1] is reported as 4170 nM (active) and the Potency [2] is reported as 13200 nM (active).
With `CC(C)CCNC(=O)[C@H](CC(C)C)NC(=O)[C@H]1O[C@@H]1C(=O)O` the Potency [1] was “inactive” and the Potency [2] was “inactive”.
For `C=C1C(=O)O[C@@H]2[C@H]3C(C)=CC(=O)C3=C(C)CC[C@@H]12`, the Potency [1] was 2060 nM (active) and the Potency [2] was 651 nM (active).
In the case of `C=C1C2(C)CC3C4(C)C=CC(=O)OC(C)(C)C4CCC3(C)C1(C(=O)OC)C(=O)C(C)(O)C2=O` (stereo not drawn), the Potency [1] is reported as “inactive” and the Potency [2] is reported as 224 nM (active).
With `COC(=O)c1ccc(OC)cc1O[C@@H]1O[C@H](CO[C@@H]2OC[C@@H](O)[C@H](O)[C@H]2O)[C@@H](O)[C@H](O)[C@H]1O` the Potency [1] was “inactive” and the Potency [2] was “inactive”.
For `CCC[C@@H](NC(=O)N1C(=O)C(CC)(CC)[C@@H]1Oc1ccc(C(=O)N2CCN(C)CC2)cc1)c1ccc2c(c1)OCO2`, the Potency [1] was 18400 nM (active) and the Potency [2] was 20600 nM (active).
In the case of `C=C[C@H]1[C@H](O[C@@H]2O[C@H](CO)[C@@H](O)[C@H](O)[C@H]2O)OC=C(C(=O)OC)[C@H]1CCOC(=O)c1cc(O)c(O)c(O)c1`, the Potency [1] is reported as “inactive” and the Potency [2] is reported as “inactive”.
In the case of `C=C(C)[C@H]1C[C@@H](O)C(=C)CC[C@@H](O)C(=C)[C@@H](O)C1`, the Potency [1] is reported as “inactive” and the Potency [2] is reported as “inactive”.
In the case of `Cc1cc(C(=O)Nc2cccc(C(=O)Nc3cccc(C(F)(F)F)c3)c2)on1`, the Potency [1] is reported as “inactive” and the Potency [2] is reported as “inactive”.
For `C=CC(=O)N1CCCN(c2cc(NCCC(=O)O)nc(-c3ccccn3)n2)CC1`, the Potency [1] was “inactive” and the Potency [2] was “inactive”.
In the case of `COc1cc(C(=O)OCCCN2CCCN(CCCOC(=O)c3cc(OC)c(OC)c(OC)c3)CC2)cc(OC)c1OC`, the Potency [1] is reported as 21100 nM (active) and the Potency [2] is reported as 21100 nM (active).
With `C[C@@H]1O[C@@H](O[C@H]2[C@H](O)[C@@H](O)[C@H](OC(=O)[C@]34CCC(C)(C)C[C@H]3C3=CCC5[C@@]6(C)CC[C@H](O[C@@H]7O[C@H](C(=O)O)[C@@H](O)[C@H](O)[C@H]7O)C(C)(C)C6CC[C@@]5(C)[C@]3(C)CC4)O[C@@H]2CO)[C@H](O)[C@H](O)[C@H]1O` (stereo partly drawn) the viability (% of control) [1] was 72.1% [at 9.25 µM] and the viability, % of control [2] was 75.6% [at 9.25 µM].
For `C/C(=C\CCC(C)(C)O)CCO[C@@H]1O[C@H](CO[C@@H]2O[C@@H](C)[C@H](O)[C@@H](O)[C@H]2O)[C@@H](O)[C@H](O)[C@H]1O`, the Potency [1] was “inactive” and the Potency [2] was “inactive”.
For `OC[C@H]1O[C@@H](n2cnc3c(NCc4ccc(O)cc4)ncnc32)[C@H](O)[C@@H]1O`, the Potency [1] was 1030 nM (active) and the Potency [2] was 731 nM (active).
With `Cc1ccc(-c2nn(C(C)(C)C)c3ncnc(N)c23)cc1` the Potency [1] was 3660 nM (active) and the Potency [2] was 8200 nM (active).
With `C[C@H]1[C@H](C)CC[C@]2(C(=O)O[C@@H]3O[C@H](CO)[C@@H](O)[C@H](O)[C@H]3O)CC[C@]3(C(=O)O)C(=CCC4[C@@]5(C)CC[C@H](O[C@@H]6O[C@H](CO)[C@@H](O)[C@H](O)[C@H]6O)C(C)(C)C5CC[C@]43C)[C@H]12` (stereo partly drawn) the viability (% of control) [1] was 69.7% [at 9.25 µM] and the viability, % of control [2] was 96% [at 9.25 µM].
With `C=C1[C@@H]2CC[C@@]3(C)[C@H](c4ccoc4)OC(=O)C[C@]13O[C@H]1CC(=O)C(C)(C)[C@H](C(O)C(=O)OC)[C@]12C` (stereo partly drawn) the Potency [1] was “inactive” and the Potency [2] was “inactive”.
With `COc1c(OC2OC(CO)C(O)C(O)C2O)ccc(O)c1C(=O)OCc1ccccc1O[C@@H]1O[C@H](CO)[C@@H](O)[C@H](O)[C@H]1O` (stereo partly drawn) the Potency [1] was “inactive” and the Potency [2] was “inactive”.
Molecule `C[C@@H]1O[C@@H](O[C@H]2[C@H](OC(=O)[C@]34CCC(C)(C)C[C@H]3C3=CCC5[C@@]6(C)C[C@H](O)[C@H](O[C@@H]7O[C@H](CO)[C@@H](O)[C@H](O)[C@H]7O)[C@@](C)(CO)C6[C@H](O)C[C@@]5(C)[C@]3(C)C[C@H]4O)OC[C@H](O)[C@@H]2O)[C@H](O)[C@H](O)[C@H]1O[C@@H]1OC[C@@H](O)[C@H](O[C@H]2OC[C@](O)(CO)[C@H]2O)[C@H]1O` (stereo partly drawn) has a viability (% of control) [1] of 84.5% [at 9.25 µM] and a viability, % of control [2] of 104% [at 9.25 µM].
In the case of `C=C(C(=O)OC)C1C(O)CC2(C)C(O)CCC(=O)C2C1O` (stereo not drawn), the Potency [1] is reported as “inactive” and the Potency [2] is reported as “inactive”.
With `COc1cc(/C=C/C(=O)O[C@H]2[C@H](O)[C@@H](CO)O[C@@]2(CO)O[C@H]2O[C@H](COC(=O)c3ccc(O)cc3)[C@@H](O)[C@H](O)[C@H]2O)cc(OC)c1OC` the Potency [1] was “inactive” and the Potency [2] was “inactive”.
In the case of `N#Cc1ccc(Nc2nc(-c3ccc(O)cc3O)cs2)cc1C(F)(F)F`, the Potency [1] is reported as 5170 nM (active) and the Potency [2] is reported as 4610 nM (active).
With `CC(=O)N[C@H](Cc1ccc(O)cc1)C(=O)N[C@H](CCCN=C(N)N)C(=O)N[C@H](Cc1ccccc1)C(N)=O` the Potency [1] was “inactive” and the Potency [2] was “inactive”.
Molecule `C[C@@H]1O[C@@H](O[C@H]2[C@H](OC(=O)[C@]34CCC(C)(C)C[C@H]3C3=CCC5[C@@]6(C)C[C@H](O)[C@H](O[C@@H]7O[C@H](CO[C@@H]8OC[C@H](O)[C@H](O)[C@H]8O)[C@@H](O)[C@H](O)[C@H]7O)C(C)(C)C6CC[C@@]5(C)[C@]3(C)C[C@H]4O)OC[C@@H](O)[C@@H]2O)[C@H](O)[C@H](O[C@@H]2OC[C@](O)(CO)[C@H]2O)[C@H]1O[C@@H]1OC[C@H](O)[C@H](O[C@@H]2OC[C@@H](O)[C@H](O)[C@H]2O)[C@H]1O` (stereo partly drawn) has a viability (% of control) [1] of 72% [at 9.25 µM] and a viability, % of control [2] of 85% [at 9.25 µM].
For `C=C1CCC2(OC1)OC1CC3C4CC=C5CC(O)CC(O[C@@H]6OC[C@@H](O)[C@H](O)[C@H]6O)C5(C)C4CCC3(C)C1(O)C2C` (stereo partly drawn), the Potency [1] was “inactive” and the Potency [2] was “inactive”.
With `C=C[C@H]1[C@H](O[C@@H]2O[C@H](CO)[C@@H](O)[C@H](O)[C@H]2O)OC=C2C(=O)OCC[C@]21O` the Potency [1] was “inactive” and the Potency [2] was “inactive”.
In the case of `COc1c2c(c(C)c3c1C(=O)OC3)O[C@@]1(C)C[C@@H](O)[C@]34O[C@](OC)(CC[C@]3(C)[C@H]1C2)OC4(C)C`, the Potency [1] is reported as “inactive” and the Potency [2] is reported as “inactive”.
In the case of `COc1cc(C)c(C(=O)O[C@@H]2[C@H](O)[C@@H](CO)O[C@H]2n2ccc(=O)[nH]c2=O)c(OC)c1`, the Potency [1] is reported as “inactive” and the Potency [2] is reported as “inactive”.
For `O=[N+]([O-])c1cccc2[nH]c(CNc3nc(N4CCOCC4)nc4c3ncn4-c3ccsc3)nc12`, the Potency [1] was 14.6 nM (active) and the Potency [2] was 20.6 nM (active).
In the case of `CCCCNc1ncc(C(=O)NCc2ccc(-n3ccnc3)cc2)c(NC2CCC(O)CC2)n1` (stereo not drawn), the Potency [1] is reported as 92 nM (active) and the Potency [2] is reported as 259 nM (active).
In the case of `COC(=O)C12C(=O)C(C)=C(O)C1(C)C(C)=CC1C3(CO)CCC(O)C(C)(C)C3CCC12C` (stereo not drawn), the Potency [1] is reported as “inactive” and the Potency [2] is reported as “inactive”.
For `O=C(O[C@H]1[C@@H]2C[C@@H]3OC[C@@](O)([C@H]2[C@H](O[C@@H]2O[C@H](CO)[C@@H](O)[C@H](O)[C@H]2O)O3)[C@@H]1O)c1ccccc1`, the Potency [1] was “inactive” and the Potency [2] was “inactive”.
For `O=C(OC1C=C(CO)C2C(OC3OC(CO)C(O)C(O)C3O)OC=CC12)c1ccc(O)cc1` (stereo not drawn), the Potency [1] was “inactive” and the Potency [2] was “inactive”.
For `O=C(O)c1cc(O[C@@H]2O[C@H](CO)[C@@H](O)[C@H](O)[C@H]2O)ccc1O`, the Potency [1] was “inactive” and the Potency [2] was “inactive”.
For `C[C@H]1[C@H](C)CC[C@]2(C(=O)O)CC[C@]3(C)C(=CCC4[C@@]5(C)C[C@@H](O)[C@H](O)C(C)(C)C5CC[C@]43C)[C@H]12` (stereo partly drawn), the Potency [1] was “inactive” and the Potency [2] was “inactive”.
For `CC(C)CC(=O)NCCn1cc(C(=O)O)c(=O)cc1C(O)c1ccccc1` (stereo not drawn), the Potency [1] was “inactive” and the Potency [2] was “inactive”.
With `Nc1ncnc2c1c(-c1ccc(Oc3ccccc3)cc1)cn2C1CCCC1` the Potency [1] was 366 nM (active) and the Potency [2] was 1030 nM (active).
For `O=C(/C=C/c1ccc(O)c(O)c1)O[C@@H]1[C@@H](O)[C@H](OC2CCCCC2O)O[C@H](CO)[C@H]1O` (stereo partly drawn), the Potency [1] was “inactive” and the Potency [2] was “inactive”.
